In PubChem BioAssay (NCI):
The panel holds about 79,000 compounds, 15% with a hit somewhere; the sample as a whole holds those more often. Activity calls are given as the source filed them. Rule as the data show it: active = growth inhibition above about 70%; inactive = the rest.

Assays:
[1] = NCI Yeast Anticancer Drug Screen. Data for the rad52 strain (AID 147);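 also: 0% = growth of vehicle-treated control cultures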; settings: S. cerevisiae rad52 mutant growth inhibition, hits give high values
Method in brief: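 Genetically altered yeast (DNA damage repair defect) treated with compound; inhibition calculated relative to vehicle.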

[2] = NCI Yeast Anticancer Drug Screen. Data for the wt1 strain (AID 149);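 also: 0% = growth of vehicle-treated wt1 cultures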; settings: S. cerevisiae wt1 strain (SPY 50644) growth inhibition, hits give high values
Method in brief: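 Measured: growth of wt1 yeast under compound versus vehicle treatment, reported as inhibition.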

[3] = NCI Yeast Anticancer Drug Screen. Data for the rad50EPP+ strain (AID 151);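 also: 0% = growth of vehicle-treated control cultures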; settings: S. cerevisiae rad50 mutant strain, hits give high values
Method in brief: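 Strain rad50EPP+; compound exposure; % growth inhibition vs vehicle.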

[4] = NCI Yeast Anticancer Drug Screen. Data for the mgt1 strain (AID 153); settings: S. cerevisiae mgt1 mutant growth inhibition, hits give high values
Method in brief: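 Read-out: yeast growth inhibition vs vehicle control. Strain mgt1, drawn from a panel altered in DNA damage repair or cell cycle control.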

[5] = NCI Yeast Anticancer Drug Screen. Data for the rad50 strain (AID 155);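 also: 0% = growth of vehicle-only cultures of the same strain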; settings: S. cerevisiae rad50 strain growth inhibition, hits give high values
Method in brief: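 Growth of the mutant yeast was measured after compound exposure and referenced to vehicle-treated cultures.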

[6] = NCI Yeast Anticancer Drug Screen. Data for the mec2-1 strain (AID 157); settings: S. cerevisiae mec2-1 strain, hits give high values
Method in brief: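 Cells of the genetically defined mec2-1 yeast strain are incubated with test compound. Inhibition of growth is calculated against vehicle-treated controls.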

[7] = NCI Yeast Anticancer Drug Screen. Data for the rad14 strain (AID 159);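 also: 0% = growth of vehicle-treated control cultures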; settings: S. cerevisiae rad14 strain growth inhibition, hits give high values
Method in brief: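 Here, inhibition of yeast growth was measured after compound exposure, using a strain with a genetic defect in DNA damage repair and vehicle-treated cultures as the reference.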

[8] = NCI Yeast Anticancer Drug Screen. Data for the sgs1 mgt1 strain (AID 161);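 also: 0% = growth of cultures given vehicle only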; settings: S. cerevisiae sgs1 mgt1 strain, hits give high values
Method in brief: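 Read-out: growth inhibition vs vehicle controls. Cells: mutant yeast strain deficient in DNA damage repair.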

[9] = NCI Yeast Anticancer Drug Screen. Data for the CLN2oe strain (AID 163);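 also: 0% = growth of vehicle-only control cultures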; settings: S. cerevisiae CLN2oe strain, hits give high values
Method in brief: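 Strain altered in cell-cycle control, incubated with compound; growth compared to solvent-treated controls.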

[10] = NCI Yeast Anticancer Drug Screen. Data for the cln2 rad14 strain (AID 165);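 also: 0% = growth equal to vehicle treated cultures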; settings: S. cerevisiae cln2 rad14 strain, hits give high values
Method in brief: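 The screen exposed genetically defined yeast (cln2 rad14) to test compounds and scored growth inhibition relative to vehicle-treated controls.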

[11] = NCI Yeast Anticancer Drug Screen. Data for the bub3 strain (AID 167); settings: S. cerevisiae bub3 mutant strain, hits give high values
Method in brief: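 Whole-cell yeast assay. The mutant strain was incubated with compounds, and growth inhibition was determined by comparison with vehicle-treated cells.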

[12] = NCI Yeast Anticancer Drug Screen. Data for the wt2 strain (AID 169);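 also: 0% = growth of vehicle-treated yeast cultures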; settings: S. cerevisiae wt2 strain growth inhibition, hits give high values
Method in brief: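 Steps: yeast strain treated with compound; growth recorded; inhibition calculated relative to cultures given vehicle alone.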

[13] = NCI Yeast Anticancer Drug Screen. Data for the mlh1 strain (AID 171);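 also: 0% = growth of vehicle-treated control cultures of the same strain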; settings: S. cerevisiae mlh1 strain growth inhibition, hits give high values
Method in brief: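 Yeast screen: mutant strain plus compound, growth scored against vehicle control wells.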

[14] = NCI Yeast Anticancer Drug Screen. Data for the sgs1 strain (AID 173);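 also: 0% = growth of vehicle-only control cultures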; settings: S. cerevisiae sgs1 mutant, hits give high values
Method in brief: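 Inhibition of yeast growth served as the measure. The mutant strain was treated with each compound, and growth was normalised to cultures receiving vehicle alone.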

[15] = NCI Yeast Anticancer Drug Screen. Data for the mlh1 rad18 strain (AID 175); settings: S. cerevisiae mlh1 rad18 strain growth inhibition, hits give high values
Method in brief: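 Compound-treated yeast growth, normalised to vehicle controls. Strain bears defined DNA repair mutations.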

[16] = NCI Yeast Anticancer Drug Screen. Data for the rad18 strain (AID 177); settings: S. cerevisiae rad18 mutant growth inhibition, hits give high values
Method in brief: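 Inhibition values reflect reduced yeast growth compared with vehicle-treated controls, using a strain engineered with a DNA damage repair defect.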

[17] = at 5.0 µM (retest, dose inferred, filed as 0.5)
[18] = at 50.0 µM (retest, dose inferred, filed as 5.0)

Measured: growth inhibition

Cn1c(-c2ccc(/C=N\N3CCN(/N=C/c4ccc(-c5c[n+]6ccccc6n5C)cc4)CC3)cc2)c[n+]2ccccc12
active: [1]; at 100.0 µM 82% | [2]; at 100.0 µM 92% | [4]; at 100.0 µM 91% | [5]; [18] 94% | [5]; at 100.0 µM 91% | [6]; at 33.0 µM 78% | [6]; [18] 96% | [6]; at 100.0 µM 93% | [7]; at 100.0 µM 84% | [8]; [18] 95% | [8]; at 50.0 µM 72.4% | [9]; at 100.0 µM 86% | [11]; [18] 95% | [11]; at 50.0 µM 80.5% | [11]; at 100.0 µM 91% | [12]; at 33.0 µM 74% | [12]; at 100.0 µM 92% | [13]; at 100.0 µM 90% | [14]; at 100.0 µM 90% | [15]; [18] 94% | [15]; at 50.0 µM 84.3% | [16]; at 100.0 µM 87%
inactive: [1]; at 1.2 µM -56% | [1]; at 3.7 µM -61% | [1]; at 11.0 µM -48% | [1]; at 33.0 µM 23% | [2]; at 1.2 µM -9% | [2]; at 3.7 µM -13% | [2]; at 11.0 µM -4% | [2]; at 33.0 µM 28% | [3]; at 1.2 µM -36% | [3]; at 3.7 µM -26% | [3]; at 11.0 µM -27% | [3]; at 33.0 µM -9% | [3]; at 100.0 µM 6% | [4]; at 1.2 µM -30% | [4]; at 3.7 µM -10% | [4]; at 11.0 µM -27% | [4]; at 33.0 µM 38% | [5]; at 1.2 µM -15% | [5]; at 3.7 µM -16% | [5]; [17] -2% | [5]; at 11.0 µM -4% | [5]; at 33.0 µM 51% | [5]; at 50.0 µM 49% | [6]; at 1.2 µM -8% | [6]; at 3.7 µM -17% | [6]; [17] 15% | [6]; at 11.0 µM 11% | [6]; at 50.0 µM 25.4% | [7]; at 1.2 µM -31% | [7]; at 3.7 µM -36% | [7]; at 11.0 µM -16% | [7]; at 33.0 µM 17% | [8]; [17] 19% | [9]; at 1.2 µM -22% | [9]; at 3.7 µM -41% | [9]; at 11.0 µM -27% | [9]; at 33.0 µM 52% | [10]; [17] -5% | [10]; [18] 69% | [10]; at 50.0 µM 22.4% | [11]; at 1.2 µM -13% | [11]; at 3.7 µM 0% | [11]; [17] 19% | [11]; at 11.0 µM -2% | [11]; at 33.0 µM 54% | [12]; at 1.2 µM -50% | [12]; at 3.7 µM -36% | [12]; at 11.0 µM -37% | [13]; at 1.2 µM -17% | [13]; at 3.7 µM -13% | [13]; at 11.0 µM 3% | [13]; at 33.0 µM 57% | [14]; at 1.2 µM -20% | [14]; at 3.7 µM -33% | [14]; at 11.0 µM -17% | [14]; at 33.0 µM 65% | [15]; [17] 46% | [16]; at 1.2 µM -23% | [16]; at 3.7 µM -19% | [16]; at 11.0 µM -31% | [16]; at 33.0 µM 47%

O=C(Oc1ccc2c(c1)CN(Cc1ccccc1)CO2)c1ccccc1
active: [5]; at 50.0 µM 79.2% | [7]; at 100.0 µM 87% | [8]; at 50.0 µM 77.2% | [11]; at 50.0 µM 72.7% | [14]; at 100.0 µM 70% | [15]; at 50.0 µM 83% | [16]; at 100.0 µM 72%
inactive: [1]; at 1.2 µM -3% | [1]; at 3.7 µM 4% | [1]; at 11.0 µM 8% | [1]; at 33.0 µM 18% | [1]; at 100.0 µM 38% | [2]; at 1.2 µM 2% | [2]; at 3.7 µM 4% | [2]; at 11.0 µM 8% | [2]; at 33.0 µM 13% | [2]; at 100.0 µM 10% | [3]; at 1.2 µM -4% | [3]; at 3.7 µM -3% | [3]; at 11.0 µM 4% | [3]; at 33.0 µM 6% | [3]; at 100.0 µM 22% | [4]; at 1.2 µM -1% | [4]; at 3.7 µM 0% | [4]; at 11.0 µM 2% | [4]; at 33.0 µM 10% | [4]; at 100.0 µM 39% | [5]; at 1.2 µM 2% | [5]; at 3.7 µM 2% | [5]; [17] -1% | [5]; at 11.0 µM 17% | [5]; at 33.0 µM 4% | [5]; [18] 46% | [5]; at 100.0 µM 32% | [6]; at 1.2 µM -2% | [6]; at 3.7 µM 0% | [6]; [17] -15% | [6]; at 11.0 µM 3% | [6]; at 33.0 µM 8% | [6]; [18] 3% | [6]; at 50.0 µM 25.1% | [6]; at 100.0 µM 26% | [7]; at 1.2 µM 4% | [7]; at 3.7 µM 11% | [7]; at 11.0 µM 24% | [7]; at 33.0 µM 40% | [8]; [17] 19% | [8]; [18] 40% | [9]; at 1.2 µM -5% | [9]; at 3.7 µM -5% | [9]; at 11.0 µM -1% | [9]; at 33.0 µM 16% | [9]; at 100.0 µM 42% | [10]; [17] -16% | [10]; [18] 39% | [10]; at 50.0 µM 21.9% | [11]; at 1.2 µM -4% | [11]; at 3.7 µM -2% | [11]; [17] -6% | [11]; at 11.0 µM -29% | [11]; at 33.0 µM 31% | [11]; [18] 46% | [11]; at 100.0 µM 35% | [12]; at 1.2 µM -1% | [12]; at 3.7 µM 3% | [12]; at 11.0 µM 7% | [12]; at 33.0 µM 23% | [12]; at 100.0 µM 40% | [13]; at 1.2 µM 6% | [13]; at 3.7 µM 3% | [13]; at 11.0 µM 7% | [13]; at 33.0 µM 4% | [13]; at 100.0 µM 37% | [14]; at 1.2 µM 4% | [14]; at 3.7 µM 9% | [14]; at 11.0 µM 17% | [14]; at 33.0 µM 42% | [15]; [17] -9% | [15]; [18] 49% | [16]; at 1.2 µM 17% | [16]; at 3.7 µM 15% | [16]; at 11.0 µM 19% | [16]; at 33.0 µM 28%
